The source of these data is PubChem BioAssay (NCATS).

The structures appear in SMILES notation.

The nature of the first test: qHTS profiling of the MIPE4 collection as inhibitors of Plasmodium falciparum (DD2) proliferation (AID 743345). The note with it: P. falciparum Dd2 in erythrocytes, SYBR Green DNA, 72 h; at 28.5 µM (top of the series) unless noted. Summed up:
(§1)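 Erythrocytes infected with P. falciparum (0.3% parasitemia, 2.5% hematocrit) incubated with compounds 72 h at 37 C, 5% CO2. Lysis with saponin/Triton buffer containing SYBR Green I, overnight at room temperature in the dark; DNA fluorescence (485/535 nm) normalised to 0.29 uM artemisinin and DMSO.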
On to `Oc1c(Cl)cc(Cl)c2cccnc12`, for which the parasite growth remaining, % of DMSO control (lower = more inhibition) was 94.2%. Regarding `Nc1nc(F)nc2c1ncn2[C@@H]1O[C@H](CO)[C@@H](O)[C@@H]1O`, the parasite growth remaining, % of DMSO control (lower = more inhibition) came to 19.5%. Still for that read-out and setting: as for `CN1CCN(c2c(F)cc3c(=O)c(C(=O)O)cn(CCF)c3c2F)CC1`, the figure is 95.4%; as for `COc1cc(NCc2ccc3nc(N)nc(N)c3c2C)cc(OC)c1OC`, 7.41%; as for `COc1ccc(C(=O)CC(=O)c2ccc(C(C)(C)C)cc2)cc1`, 88.2%. On the same count and under the same terms, in the case of `CCOc1cc(N)c(Cl)cc1C(=O)NCC1CN(Cc2ccc(F)cc2)CCO1` (stereo unspecified) it was 101%; in that of `NS(=O)(=O)c1cc2c(cc1Cl)NC(C(Cl)Cl)NS2(=O)=O` (stereo unspecified), 86.3%. With `Cc1cccc(N(C)C(=S)Oc2ccc3ccccc3c2)c1`, the parasite growth remaining, % of DMSO control (lower = more inhibition) was determined as 84.1%. The same measure, in the same setting: as for `COC(=O)Nc1nc2ccc(S(=O)c3ccccc3)cc2[nH]1` (stereo unspecified), the figure is 82.8%; as for `CN(Cc1cc(Br)cc(Br)c1N)C1CCCCC1`, 113%; as for `CC(C)(C)NC(=O)[C@H]1CC[C@H]2[C@@H]3CC[C@H]4NC(=O)C=C[C@]4(C)[C@H]3CC[C@]12C`, 91.7%. Turning to `CCOC(=O)c1ccc(C#Cc2ccc3c(c2)C(C)(C)CCS3)nc1`, the parasite growth remaining, % of DMSO control (lower = more inhibition) was 83.8%. Still for that read-out and setting: as for `C[C@@H](CN1CC(=O)NC(=O)C1)N1CC(=O)NC(=O)C1`, the figure is 88.1%; as for `CCC(=O)O[C@]1(C(=O)SCF)[C@H](C)C[C@H]2[C@@H]3C[C@H](F)C4=CC(=O)C=C[C@]4(C)[C@@]3(F)[C@@H](O)C[C@@]21C`, 86.3%. Still for that read-out and setting: in the case of `CC(=O)[C@H]1CC[C@H]2[C@@H]3CC=C4C[C@@H](O)CC[C@]4(C)[C@H]3CC[C@]12C` it was 88.9%; in that of `CN(CCOc1ccc(CC2SC(=O)NC2=O)cc1)c1ccccn1` (stereo unspecified), 93.4%; in that of `CCCCc1oc2ccc(NS(C)(=O)=O)cc2c1C(=O)c1ccc(OCCCN(CCCC)CCCC)cc1`, 6.73%.

Turning to `CCN(C)C(=O)Oc1cccc([C@H](C)N(C)C)c1`, the parasite growth remaining, % of DMSO control (lower = more inhibition) was determined as 17.2%. Same read-out and setting: as for `CCCCCCNC(=O)n1cc(F)c(=O)[nH]c1=O`, the figure is 32%. Still for that read-out and setting: in the case of `COCCCOc1cc(C[C@@H](C[C@H](N)[C@@H](O)C[C@H](C(=O)NCC(C)(C)C(N)=O)C(C)C)C(C)C)ccc1OC` it was 119%; in that of `COc1cnc(NS(=O)(=O)c2ccc(N)cc2)nc1`, 95.4%; in that of `CC(N)C12CC3CC(CC(C3)C1)C2` (stereo unspecified), 12.6%.

As to `CO[C@@H]1[C@@H](OC(N)=O)[C@@H](O)[C@H](Oc2ccc3c(O)c(NC(=O)c4ccc(O)c(CC=C(C)C)c4)c(=O)oc3c2C)OC1(C)C`, the parasite growth remaining, % of DMSO control (lower = more inhibition) turned out to be 75.8%. Consider `Cn1c(=O)c2c(ncn2CC(O)CO)n(C)c1=O` (stereo unspecified), for which the parasite growth remaining, % of DMSO control (lower = more inhibition) stood at 88.3%. On the same count and under the same terms, as for `O=c1oc2c(O)c(O)cc3c(=O)oc4c(O)c(O)cc1c4c23`, the figure is 7.22%. Same read-out and setting: as for `CCCc1nc(C)c2c(=O)[nH]c(-c3cc(S(=O)(=O)N4CCN(CC)CC4)ccc3OCC)nn12`, the figure is 12.3%.

As for `Cc1onc(-c2ccccc2Cl)c1C(=O)N[C@@H]1C(=O)N2[C@@H]1SC(C)(C)[C@@H]2C(=O)O`, the parasite growth remaining, % of DMSO control (lower = more inhibition) worked out at 94.6%. The same measure, in the same setting: as for `CCOCC(O)COc1ccc(NC(=O)CC[S+](C)C)cc1` (stereo unspecified), the figure is 103%.

For `CNCC[C@H](Oc1cccc2ccccc12)c1cccs1`, the parasite growth remaining, % of DMSO control (lower = more inhibition) turned out to be 7.89%.

As to `Nc1ccc(S(=O)(=O)Nc2ccccn2)cc1`, the parasite growth remaining, % of DMSO control (lower = more inhibition) is 89.4%.

`CCOC(=O)[C@H](CCc1ccccc1)N[C@H]1CCc2ccccc2N(CC(=O)O)C1=O`: the parasite growth remaining, % of DMSO control (lower = more inhibition) was found to be 9.11%.

For `C[C@@H](NCCCc1cccc(C(F)(F)F)c1)c1cccc2ccccc12`, the parasite growth remaining, % of DMSO control (lower = more inhibition) is 18.5%. The same measure, in the same setting: as for `O=C(NCC1CN(c2ccc(N3CCOCC3=O)cc2)C(=O)O1)c1ccc(Cl)s1` (stereo unspecified), the figure is 94.4%. With `COc1c(N2CCNC(C)C2)c(F)cc2c(=O)c(C(=O)O)cn(C3CC3)c12` (stereo unspecified), the parasite growth remaining, % of DMSO control (lower = more inhibition) is 11.3%. On the same count and under the same terms, as for `COc1ccc(-c2ccc3cc(C(=O)O)ccc3c2)cc1C12CC3CC(CC(C3)C1)C2`, the figure is 98.8%.

The nature of another test: qHTS profiling of the MIPE4 collection as inhibitors of Plasmodium falciparum (DD2) proliferation (Rep 2) (AID 743346). Particulars: P. falciparum Dd2 in erythrocytes, SYBR Green DNA, 72 h; at 28.5 µM (top of the series) unless noted. Summed up: as §1
On the technique in general: In qHTS, concentration-response curves come from the screen itself.
For `Oc1c(Cl)cc(Cl)c2cccnc12`, the parasite growth, % of control (lower = inhibition) came to 45.4%.

Consider `Nc1nc(F)nc2c1ncn2[C@@H]1O[C@H](CO)[C@@H](O)[C@@H]1O`, for which the parasite growth, % of control (lower = inhibition) was 12%. Still for that read-out and setting: in the case of `CN1CCN(c2c(F)cc3c(=O)c(C(=O)O)cn(CCF)c3c2F)CC1` it was 106%; in that of `COc1cc(NCc2ccc3nc(N)nc(N)c3c2C)cc(OC)c1OC`, 10.9%; in that of `COc1ccc(C(=O)CC(=O)c2ccc(C(C)(C)C)cc2)cc1`, 6.24%. For the compound `CCOc1cc(N)c(Cl)cc1C(=O)NCC1CN(Cc2ccc(F)cc2)CCO1` (stereo unspecified), the parasite growth, % of control (lower = inhibition) was 178%. The same measure, in the same setting: in the case of `NS(=O)(=O)c1cc2c(cc1Cl)NC(C(Cl)Cl)NS2(=O)=O` (stereo unspecified) it was 65%; in that of `Cc1cccc(N(C)C(=S)Oc2ccc3ccccc3c2)c1`, 51.6%; in that of `COC(=O)Nc1nc2ccc(S(=O)c3ccccc3)cc2[nH]1` (stereo unspecified), 68.5%. Still for that read-out and setting: in the case of `CN(Cc1cc(Br)cc(Br)c1N)C1CCCCC1` it was 25.7%.

Regarding `CC(C)(C)NC(=O)[C@H]1CC[C@H]2[C@@H]3CC[C@H]4NC(=O)C=C[C@]4(C)[C@H]3CC[C@]12C`, the parasite growth, % of control (lower = inhibition) is 53%. Same read-out and setting: as for `CCOC(=O)c1ccc(C#Cc2ccc3c(c2)C(C)(C)CCS3)nc1`, the figure is 29.1%.

For `C[C@@H](CN1CC(=O)NC(=O)C1)N1CC(=O)NC(=O)C1`, the parasite growth, % of control (lower = inhibition) worked out at 105%. Regarding `CCC(=O)O[C@]1(C(=O)SCF)[C@H](C)C[C@H]2[C@@H]3C[C@H](F)C4=CC(=O)C=C[C@]4(C)[C@@]3(F)[C@@H](O)C[C@@]21C`, the parasite growth, % of control (lower = inhibition) worked out at 44.9%. On the same count and under the same terms, as for `CC(=O)[C@H]1CC[C@H]2[C@@H]3CC=C4C[C@@H](O)CC[C@]4(C)[C@H]3CC[C@]12C`, the figure is 85.3%. The same measure, in the same setting: in the case of `CN(CCOc1ccc(CC2SC(=O)NC2=O)cc1)c1ccccn1` (stereo unspecified) it was 95.7%.

Take `CCCCc1oc2ccc(NS(C)(=O)=O)cc2c1C(=O)c1ccc(OCCCN(CCCC)CCCC)cc1`: the parasite growth, % of control (lower = inhibition) came out at 18.2%. Still for that read-out and setting: as for `CCCCCCNC(=O)n1cc(F)c(=O)[nH]c1=O`, the figure is 30.5%; as for `COCCCOc1cc(C[C@@H](C[C@H](N)[C@@H](O)C[C@H](C(=O)NCC(C)(C)C(N)=O)C(C)C)C(C)C)ccc1OC`, 50.1%; as for `COc1cnc(NS(=O)(=O)c2ccc(N)cc2)nc1`, 79.9%.

Regarding `CC(N)C12CC3CC(CC(C3)C1)C2` (stereo unspecified), the parasite growth, % of control (lower = inhibition) came out at 32.1%. For the compound `CO[C@@H]1[C@@H](OC(N)=O)[C@@H](O)[C@H](Oc2ccc3c(O)c(NC(=O)c4ccc(O)c(CC=C(C)C)c4)c(=O)oc3c2C)OC1(C)C`, the parasite growth, % of control (lower = inhibition) is 39.2%. Still for that read-out and setting: as for `Cn1c(=O)c2c(ncn2CC(O)CO)n(C)c1=O` (stereo unspecified), the figure is 96.6%; as for `O=c1oc2c(O)c(O)cc3c(=O)oc4c(O)c(O)cc1c4c23`, 5.89%; as for `CCCc1nc(C)c2c(=O)[nH]c(-c3cc(S(=O)(=O)N4CCN(CC)CC4)ccc3OCC)nn12`, 33.2%.

Regarding `Cc1onc(-c2ccccc2Cl)c1C(=O)N[C@@H]1C(=O)N2[C@@H]1SC(C)(C)[C@@H]2C(=O)O`, the parasite growth, % of control (lower = inhibition) worked out at 79%. Turning to `CCOCC(O)COc1ccc(NC(=O)CC[S+](C)C)cc1` (stereo unspecified), the parasite growth, % of control (lower = inhibition) came to 97.7%.

For the compound `COc1cc([C@@H]2c3cc4c(cc3[C@H](O)[C@H]3COC(=O)[C@H]23)OCO4)cc(OC)c1OC`, the parasite growth, % of control (lower = inhibition) was 10.2%. Still for that read-out and setting: as for `CNCC[C@H](Oc1cccc2ccccc12)c1cccs1`, the figure is 14.2%; as for `Nc1ccc(S(=O)(=O)Nc2ccccn2)cc1`, 84.7%. As to `CCOC(=O)[C@H](CCc1ccccc1)N[C@H]1CCc2ccccc2N(CC(=O)O)C1=O`, the parasite growth, % of control (lower = inhibition) worked out at 22.6%. Still for that read-out and setting: as for `C[C@@H](NCCCc1cccc(C(F)(F)F)c1)c1cccc2ccccc12`, the figure is 10.9%.

On to `O=C(NCC1CN(c2ccc(N3CCOCC3=O)cc2)C(=O)O1)c1ccc(Cl)s1` (stereo unspecified), for which the parasite growth, % of control (lower = inhibition) stood at 80.7%.

Turning to `O=C(O)c1cccnc1`, the parasite growth, % of control (lower = inhibition) was 95.2%. In the case of `COc1c(N2CCNC(C)C2)c(F)cc2c(=O)c(C(=O)O)cn(C3CC3)c12` (stereo unspecified), the parasite growth, % of control (lower = inhibition) worked out at 23.4%. On the same count and under the same terms, as for `COc1ccc(-c2ccc3cc(C(=O)O)ccc3c2)cc1C12CC3CC(CC(C3)C1)C2`, the figure is 58.3%.
